This is part of a sample that, as a whole, favours compounds with a hit. Of some 83,000 tested, about 20% had one in any assay.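 Values shown are percent growth following 48 h exposure of cells in 96-well plates to a single concentration of compound; below 10 was considered active.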 A number with no mark means an inactive call. The source made the active and inactive calls.
system: SF-295 CNS; test: NCI-60 one-dose screen, 48 h (100 = growth as untreated, 0 = no growth, -100 = all killed); details: 10 µM unless noted

Compound | growth
Cc1ccc2c(n1)C(=O)C(Cl)=C(Nc1cccc(C(C)C)c1)C2=O | 70.1%
Cn1cc(-c2cc(N)n3nc(-c4cn(C)c5ccc(F)cc45)cc3n2)c2cc(F)ccc21 | 80.1%
Cn1c(SCC(=O)c2cccs2)nc2ccccc2c1=O | 107%
CCCC(=O)NC(c1ccc(N(CC)CC)cc1)c1cc(C)c2cccnc2c1O (centres undefined) | 17.6%
COC(=O)C1CCCN(S(=O)(=O)/N=C2\NC(=O)NC2=C(Cl)Cl)C1 (centres undefined) | 104%
O=C(N/N=C/c1ccc([N+](=O)[O-])s1)c1[nH]c2ccc(Br)cc2c1-c1ccccc1 | 23.8%
C=C1CC[C@H]2[C@@](C)(CCC3OC(c4ccc(OCc5cn(C6CC(OC(C)=O)C(OC(C)=O)C(COC(C)=O)O6)nn5)cc4)OC[C@]32C)[C@@H]1/C=C/C1=CCOC1=O (some centres undefined) | 61%
COc1ccc([C@@H]2c3[nH]c4ccccc4c3CC3C(=O)N(C4CCN(Cc5c(F)cccc5F)CC4)CC(=O)N32)c(OC)c1 (some centres undefined) | 67.1% [5.26 µM]
O=C(N/N=C/c1ccc(Br)s1)c1[nH]c2ccc(Br)cc2c1-c1ccccc1 | 14.8%
O=C1c2c(c3c4cccnc4[nH]c3c3ccc4ccccc4c23)C(=O)N1CCO | 50.9%
Nc1c(C(=O)Nc2ccc(C(F)(F)F)cc2)sc2nc(-c3cnccn3)cc(-c3cccs3)c12 | 78.7%
CSc1ccc2c(c1)N(C(=O)/C(C#N)=C/c1c[nH]c3ccccc13)c1ccccc1S2 | 15%
Cc1cc(C(=O)Nc2sc3c(c2C(N)=O)CCC(=O)C3)ccc1OCCN1CCCCC1 | 113%
CN(C)c1ccc(/C=c2\sc3nc4ccccc4n3c2=O)cc1 | 109%
CN(C)c1ccc(/C=C2\Cc3c(F)ccc(Br)c3C2=O)cc1 | 101%
CN1CCN(Cc2ccc(NC(=O)c3cncc(C#Cc4cnc5ccc(N6CCSCC6)nn45)c3)cc2C(F)(F)F)CC1 | -36.2% (active)
COc1cc(/C=C/C(=O)c2ccc(C)cc2)ccc1Oc1nc(NCCO)nc(N2CCOCC2)n1 | 79.8%
O=C(CSc1nnc(-c2ccc3nc(-c4ccc(Cl)cc4)[nH]c3c2)o1)Nc1ccc(C(=O)/C=C/c2ccc(Cl)cc2)cc1 | 93%
C#Cc1nc(C2=C(C)C(=N\O)/C(=N/O)C2)cs1 | 101%
CCOc1ccc2nc(NC(=O)c3ccc(C(F)(F)F)cc3)sc2c1 | 111%

Compound | growth
CC(O)C(NC(=O)C1CCCN1C(=O)CNC(=O)C1CC(=O)NCC(=O)NC(Cc2c[nH]c3ccccc23)C(=O)NC(Cc2ccc(O)cc2)C(=O)NCC(=O)NC(CO)C(=O)NC(CCC(N)=O)C(=O)NC(Cc2c[nH]c3ccccc23)C(=O)N1)C(=O)NCC(=O)NC(CCC(N)=O)C(=O)NC(CCCNC(=N)N)C(=O)NC(CC(=O)O)C(=O)O (centres undefined) | 102%
CC1=C(C)C(=O)C(Nc2ccccc2)=C(Cl)C1=O | 102%
CO/N=C1\CCc2c(sc(NC(=O)c3cccc(C(F)(F)F)c3)c2C(N)=O)C1 | 30.8%
COc1ccc(CNS(=O)(=O)/N=C2\NC(=O)NC2=C(Cl)Cl)cc1 | -22.9% (active)
NS(=O)(=O)c1cccc(Nc2nc(SCC(=O)c3ccc([N+](=O)[O-])cc3)nc3ccccc23)c1 | 36.8%
Cn1ccnc1C(=O)/C=C/c1ccc(NC(=O)Nc2ccccc2)cc1 | 3.79% (active)
CCOC(=O)c1sc(N)c(C(=O)OCC)c1C | 81.5%
CN(C)S(=O)(=O)c1oc(-c2ccccc2)nc1C#N | 99.3%
O=C1Nc2cc(Cl)ccc2/C1=C\c1ccc(OCc2ccc(Br)cc2F)cc1 | -83.2% (active)
COc1cc(/C=C/C(=O)c2cc(OC)c(OC)c(OC)c2)ccc1OCc1ccccc1 | 50.8%
NC(=O)c1cc(-c2ccc3ncnc(N4CCc5cc(F)c(Cl)cc54)c3c2)cnc1N | 25.3%
COc1ccc(NC2=C(Cl)C(=O)C(C)=C(C)C2=O)cc1OC | 101%
Cn1ccnc1C(=O)/C=C/c1ccc(NC(=O)Nc2ccc(F)cc2)cc1 | 23.3%
O=C(CCN1C(=O)/C(=C/c2ccccc2)SC1=S)N1CCOCC1 | 98.1%
Cc1ccc(CNS(=O)(=O)/N=C2\NC(=O)NC2=C(Cl)Cl)cc1 | 4.1% (active)
N#Cc1c(-c2ccc(Cl)cc2)nc(SCc2ccc(F)cc2)nc1N1CCNCC1 | 96.8%
Clc1ccc(-c2cn3cc(Cc4ccc(Cl)c(Cl)c4)sc3n2)cc1 | 35.8%
COc1ccc(/C=N/NC(=O)c2[nH]c3ccc(Br)cc3c2-c2ccccc2)o1 | 16.6%
O=C(Nc1nc2ccc(O)cc2s1)c1cccc(C(F)(F)F)c1 | 69.9%

Reference: PubChem BioAssay (NCI)
